FUS suppressor: suppressors of FUS proteinopathy in yeast; S. cerevisiae FUS-expressing, growth rescue, OD600, 24 h; Potency, µM (top dose mostly 76.6 µM), actives largely listed as activators; 390,000 compounds, 0.24% hits; AID 1347120;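 further: plate controls were DMSO vehicle for no effect and reference control for full effect; nearly all actives have a fitted effect of over 55% in size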
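Absorbance at 600 nm, taken 24hr after compound addition, measured rescue of FUS-yeast growth at 30C. Induction used 2% galactose with seeding at OD 0.005. Controls: CP55940 from 92uM final, DMSO only.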
TDP43 rescue: TDP-43 toxicity inhibition in yeast | TDP-43 expressing yeast growth rescue, BacTiter-Glo, 24 h | 410,000 compounds, 1.8% hits | Potency, µM (highest dose often 46.1 µM), for the others: top-dose growth rescue (activation), hits mostly activators; further: % of control where 0% means no effect; nearly all actives have a fitted effect of over 50% in size
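Luminescence from BacTiter-Glo reports growth of TDP-43-expressing yeast after 24 hr at 30 deg C with compound. Cells were raffinose-pregrown to mid-log, then seeded in galactose medium at OD600=0.02.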
Abeta yeast res: A-beta toxicity reversal in yeast; yeast expressing A-beta42, growth rescue, OD600, 48 h; response scale: 0% DMSO, 100% iron-clioquinol control; Potency, µM (highest dose often 46.1 µM), most hits filed as activators; 410,000 compounds, 0.063% hits; further: nearly all actives have a fitted effect of over 55% in size
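Growth rescue measured by 600 nm absorbance after 48 h yeast culture at 30 C with compound. Values normalized between DMSO and an equimolar ferric chloride plus clioquinol control.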
aSyn yeast inh: inhibitors of alpha-synuclein toxicity in yeast | Yeast expressing alpha-synuclein, growth rescue, BacTiter-Glo, 24 h | Potency, µM (doses to about 46.1 µM), for the others: at the highest dose growth rescue (activation), actives largely listed as activators | 370,000 compounds, 0.14% hits; further: % of control where 0% means no effect; nearly all actives have a fitted effect of over 65% in size
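Screening used galactose-induced yeast with toxic alpha-synuclein levels, exposed to compound for 24 hr at 30 deg C. Cell growth, read with BacTiter-Glo luminescence, gave the measured signal.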
* hit, by the source's call; i = inactive; ? = inconclusive; nt = not tested or not shown; [ ] = another dose, or the depositor's remark. Hits are enriched below; roughly 2.1% of the tested compounds scored in any of these assays. The call rests on the fitted dose curve; in most records, active means well fitted curve in the direction sought with a large enough effect; inconclusive means small, poorly fitted or top-dose-only effect, or another doubt; inactive means no such curve, though single readings can be large; an effect the other way counts as inactive or inconclusive. Potency means the concentration at half of the fitted maximal effect.

SMILES	FUS suppressor	TDP43 rescue	Abeta yeast res	aSyn yeast inh
COc1ccc(C(O)c2nc(-c3cc(F)cc(F)c3)cs2)cc1 (stereo not drawn)	i	35µM*	?	?
CCN(C(=S)Nc1ccc(C(C)=O)cc1)C1CCCCC1	i	22µM*	i	14%
CCOc1ccccc1CNC(=O)CCCN1C(=O)COc2ccc(C)cc21	i	?	i	nt
Cn1cccc1CNC(=O)Nc1ccccc1	22µM*	-13%	i	0%
COC(=O)Oc1ccc(/C=C/C(=O)OC(C)C)cc1OC(=O)OC	i	14µM*	i	-12%
c1ccc(Sc2nc(N3CCCCC3)nc(N3CCCCC3)n2)nc1	i	16µM*	i	-1%
Cc1cccc(N2CCN(C(=O)CCNS(=O)(=O)c3ccc4c(c3)CCN4C(=O)C3CC3)CC2)c1C	28µM*	15%	i	11%
COC(=O)[C@@]12CCCCN1[C@H](c1ccc(-c3ccc(F)cc3)cc1)[C@@H]1C(=O)N(C)C(=O)[C@@H]12	i	13µM*	i	16%
CCCCNC(=S)N1CCn2cccc2C1c1ccccc1 (stereo not drawn)	i	nt	i	-6%
COC(=O)c1nc2n(n1)C(c1cc(OC)ccc1OC)C(C(=O)Nc1ccc(C)cc1C)=C(C)N2 (stereo not drawn)	i	-3%	i	nt
O=C(C1CC1)N1CCN(c2nc3c(Cl)cccc3s2)CC1	i	?	i	nt
COC(=O)c1cc2oc(C)cc2n1CC(=O)Nc1ccc(C(C)C)cc1	i	14%	i	nt
Cc1cc(Nc2cccc(Cl)c2)nc2ccc(NC(=O)c3cccc(N(C)C)c3)cc12	?	16µM*	i	nt
ICC[n+]1csc2ccccc21	nt	nt	nt	-1%
Cc1cccc(NC(=O)C2(C)Cc3ccccc3C(=O)O2)c1 (stereo not drawn)	i	22%	i	?
CCOc1nc(NC(=O)NS(=O)(=O)Oc2ccccc2)nc(-c2ccccc2)n1	i	?	i	-4%
Cc1ccc(-c2nc3ccc([N+](=O)[O-])cc3[nH]2)cc1	i	18µM*	i	1%
O=C(c1cc(-c2ccccc2)nc2ccccc12)N1CCc2ccccc2C1	nt	25µM*	i	-16%
O=C(Nc1ccccc1)C1C(c2ccccc2)C1(Cl)Cl (stereo not drawn)	i	?	i	-11%
NCC(c1ccccc1)c1c[nH]c2ccccc12 (stereo not drawn)	i	-8%[1.82 µM]	i	0%
Cc1ccnc(NC(=O)Cc2ccc([N+](=O)[O-])cc2)c1	i	-10%	i	3%
COc1ccc(CCNC(=O)c2ccc3c(c2)N(Cc2cccc(C)c2)C(=O)c2ccccc2S3(=O)=O)cc1OC	?	-1%	i	nt
COc1ccc2[nH]c3c(c2c1)CCN1C(=O)C(CC(=O)NCCC2=CCCCC2)C[C@H](C(=O)N(C(C)C)C(C)C)[C@@]31C (stereo partly drawn)	?	?	i	-5%
Cc1sc2ncnc(N3CCC(C(=O)Nc4cc(Cl)ccc4Cl)CC3)c2c1C	i	11µM*	i	-10%
Cc1ccccc1Cc1c(C)nc2nc(SCC(=O)NCCc3ccc(Cl)cc3)nn2c1C	i	32µM*	i	nt
SMILES	FUS suppressor	TDP43 rescue	Abeta yeast res	aSyn yeast inh
C=C1CCC2C(C)(C)[C@H](O)CC[C@@]2(C)[C@@H]1COc1cc(=O)oc2ccccc12 (stereo partly drawn)	35µM*	3%	i	-25%
O=C(c1cc2c(=O)n3ccccc3nc2s1)N1CCN(c2cccc(Cl)c2)CC1	?	?	i	11%
O=S(=O)(NCc1csc(-c2cccnc2)n1)c1ccc2c(c1)OCCO2	i	13%	i	4%
Clc1ccc(OCc2nn3c(-c4ccco4)nnc3s2)cc1	i	18µM*	i	-3%
COc1ccc(CNc2oc(COc3ccc(Cl)cc3)nc2C#N)cc1	nt	?	i	16%
O=C(/C=C/c1ccc(Br)cc1)NC(=S)NNC(=O)c1ccco1	i	5.6µM*	i	22µM*
CCn1c(=O)c2cc(C(=O)N(CCCOC(C)C)Cc3ccco3)sc2c2ccccc21	i	?	i	nt
Cc1cccc(OCCn2c(=O)n(C)c3ccccc32)c1	i	?	i	22µM*
S=C(NCCc1ccccc1)N1CCC2CC1c1cc(-c3ccc4c(c3)OCO4)ccc12 (stereo not drawn)	i	?	i	-11%
Cc1nc(N2CCOCC2)nc(N2CCCCC2C)c1[N+](=O)[O-] (stereo not drawn)	i	20µM*	i	-11%
COc1ccc(C=O)cc1COc1ccc(F)cc1F	i	25%	i	-10%
Cc1cccc(OCCCC(=O)NNC(=O)c2ccncc2)c1	i	-6%	i	0%

Screening results (PubChem)
